Results as given in PubChem BioAssay (NCI).
This is part of a sample that, as a whole, favours compounds with a hit. Of some 83,000 tested, about 20% had one in any assay.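 Growth was measured after 48 h exposure to one concentration of compound in 96-well plates. Values under 10 count as active.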 Values without a mark were called inactive. The source made the active and inactive calls.

The compounds below were run on M14 melanoma (assay: NCI-60 one-dose screen, 48 h (100 = growth as untreated, 0 = no growth, -100 = all killed)). Conditions: 10 µM unless noted.
`c1ccc2c(c1)oc1cc3sccc3nc12` was tested, and the growth was 94.7%. Work on `CC1=C(C(=O)OCC2CCN(C(=O)OC(C)(C)C)CC2)[C@H](c2cccc(C#N)c2)C2=C(CC(C)(C)CC2=O)N1` yielded a growth of 50.4%. `O=C(c1nc2ccccc2[nH]1)C1C(c2ccc([N+](=O)[O-])cc2)C2CC3CCCCC3N2[C@@]12C(=O)Nc1cc(Cl)ccc12` (stereo partly drawn) showed a growth of 21.2%. Work on `Nc1ccn(C2O[C@H](CO)[C@@H](O)[C@H]2O)c(=O)n1` (stereo partly drawn) yielded a growth of 107%. In the case of `Nc1ccc(-n2c(=O)oc3ccc(Cl)cc3c2=O)c(Cl)c1`, the growth is reported as -11.2% (active). Work on `CC1=C(C(=O)OCC2CCN(C(=O)OC(C)(C)C)CC2)[C@@H](c2cccc(C#N)c2)C2=C(CC(C)(C)CC2=O)N1` yielded a growth of 35.7%. For `N#Cc1c(N)nc2c(c1N)C(c1ccc(F)cc1)c1ccc(N)cc1O2` (stereo not drawn), the growth was 111%. With `COc1ccc(Cn2c(Br)c3c(c2-c2cc(OC)c(OC)c(OC)c2)CCc2sc(NC(=O)c4ccc(OC)cc4)nc2-3)cc1` the growth was 97.4%. In the case of `O=c1cc(NC2CCN(CCCc3ccccc3)CC2)c2cc(Cl)ccc2o1`, the growth is reported as 4.04% (active). With `Brc1ccc(Oc2ccc(Nc3ncnc4onc(-c5ccccc5)c34)cc2)cc1` the growth was 98.3%. In the case of `NNC(=O)CNC(=O)Nc1n[nH]c(=S)s1`, the growth is reported as 93.5%. `COc1ccc(Cn2c(Br)c3c(c2-c2cc(OC)c(OC)c(OC)c2)CCc2sc(NC(C)=O)nc2-3)cc1` gave a growth of 47.9%. For `COc1ccc(/C=C2\NC(=O)NC2=O)cc1O`, the growth was 89.8%.
